Pf growth 96h – P. falciparum growth inhibition at 96 hours | 320,000 compounds, 6.9% hits | AID 504834 | Potency, µM (series often up to 28.7 µM), usual class: inhibitors | P. falciparum luciferase reporter growth, 96 h
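Two parasite generations (96 h, 37 C, 5% CO2) of compound exposure in infected erythrocytes (0.05% parasitemia, 2% hematocrit). Luciferase-reporter P. falciparum; decreased luminescence indicates inhibited growth, aimed at apicoplast-acting delayed death.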
SARS PLP yeast – SARS-CoV PLP inhibition in yeast. S. cerevisiae expressing SARS-CoV PLpro, growth rescue. Potency, µM (top dose mostly 32.9 µM), hits mostly activators. 330,000 compounds, 0.19% hits; calls by dose curve; also: nearly all actives have a fitted effect of over 55% in size
Pf growth 48h – inhibits P. falciparum growth in the first generation, 48 h. AID 504832. Potency, µM (top dose mostly 28.7 µM), hits mostly inhibitors. P. falciparum luciferase growth in erythrocytes, 48 h. 310,000 compounds, 5.9% hits
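First compound was added to culture medium, then infected red cells at 0.1% parasitemia and 2% hematocrit (final). After incubation at 37 C under 5% CO2, luciferase detection reagent was dispensed and light output recorded.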
AMA1 RON2 block – disrupts binding of P. falciparum AMA1 to RON2; 360,000 compounds, 0.2% hits; AID 720542; Potency, µM (titrated, usually from 58.2 µM), most hits filed as inhibitors; AlphaScreen AMA1-biotinylated RON2 peptide binding; also: nearly all actives have a fitted effect of over 45% in size
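AMA1 (3D7) with his tag at 25 nM final met compounds first, then biotinylated RON2 peptide at 25 nM; detection used donor plus acceptor beads, 10 µg/mL apiece, read by AlphaScreen after 30 min at room temperature.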
A number is an active result; - = inactive; ? = inconclusive; . = no result given; [ ] = another dose, or the depositor's remark. Compounds with a hit are over-represented: about 9.4% of the library has one in this group of screens. Unless noted, calls follow the shape of the dose curve; as a rule, active = well fitted curve in the direction sought with a large enough effect; inconclusive = small, poorly fitted or top-dose-only effect, or another doubt; inactive = no such curve, though single readings can be large; an effect the other way counts as inactive or inconclusive.

SMILES	Pf growth 96h	SARS PLP yeast	Pf growth 48h	AMA1 RON2 block
COc1ccc([C@]23Cc4ccccc4C(O2)C2=C(O3)C(=O)c3ccccc3C2=O)cc1	-[5.75 µM]	-[6.58 µM]	1.5µM	.
COc1ccccc1C(O)P(=O)(OC1CCCCC1)OC1CCCCC1 (centres undefined)	-	-	?	-
COc1ccc(C2C(Oc3ccccc3)C(=O)N2c2cc(C)ccc2C)cc1OC (centres undefined)	-	-	-	-
COc1ccccc1NC(=O)COC(=O)[C@@H]1CCCN1C(=O)c1cccs1	.	-	-	-
CC(O)[C@H]1CN=C(N)N1CCCCC1CCCCC1 (some centres undefined)	3.3µM	-	9.3µM	-
COc1ccc(C(CCN2CCCC2)c2c(O)cc(OC)cc2OC)cc1 (centres undefined)	2.94µM	-	?	-
Cc1ccc(S(=O)(=O)N2CCCCC2)cc1C(=O)Nc1ccc2cn[nH]c2c1	-	-	?	-
O=C(Nc1ccc(Cl)c(S(=O)(=O)N2CCCCC2)c1)c1cccnc1	?	-	11.7µM	-
CC(=O)NC1CSCC1OC(C)=O (centres undefined)	9.28µM	-	-	-
COc1ccc(C)cc1N1C(=N)/C(=C2/Nc3ccccc3S2)C(c2ccccc2)C1=O (centres undefined)	-	-	13.1µM	-[11.6 µM]
COc1ccc(-c2nnc(NC(=O)c3ccc(S(=O)(=O)N(C)CC4CCCO4)cc3)o2)c(OC)c1 (centres undefined)	?	-	-	-
COC(=O)c1ccc(S(=O)(=O)N2CCN(C(c3ccccc3)c3ccccc3)CC2)n1C	?	-	10µM	-
COc1ccc(N2CCN(C(=O)CSc3ncnc4c3cnn4-c3ccccc3C)CC2)cc1	6.6µM	-	-	-
c1ccc(Nc2nc(-c3ccncc3)nc3ccccc23)cc1	?	-	-	-
CCOC(=O)c1c(CSc2ccsc2)n(C)c2cc(Br)c(O)c(CN(C)C)c12	?	-	?	-
Cc1cccc(N2CCN(C(=S)Nc3ccc4nc(N5CCN(C)CC5)cc(C)c4c3)CC2C)c1 (centres undefined)	9.28µM	-	?	-
CNC(=O)[C@@]1(Cc2ccccc2)C=C[C@@H](C)N1C(C)=O	.	.	.	-
Cc1cccc(Nc2ncnc3onc(-c4ccc(F)cc4)c23)c1C	?	-	?	-
COc1ccc2c(c1)OC[C@H]1[C@H]2N2C(=O)c3cc(F)ccc3NC(=O)[C@@]2(C)[C@H]1c1ccccc1	.	-	.	-
CCc1nc(N2CCN(C(=O)c3ccco3)CC2)c2c3c(sc2n1)CCCC3	-	-	?	-
COC(=O)C1=C(C)NC(=O)/C1=C\c1cc(C)n(-c2ccccc2F)c1C	-	-	?	-
Cc1cccc(Nc2ncnc3onc(-c4cccc(Cl)c4)c23)c1C	9.28µM	-	?	-
CN1CCc2c(C#N)c(N3CCCCC3)nc(NCc3ccccc3)c2C1	2.3µM	-	?	-
N/C(Cc1ccc(Cl)c(Cl)c1)=N\OC(=O)c1ccc(Br)o1	14.7µM	-	14.7µM	-
COc1ccc2c(c1)C(=O)N1[C@H]3c4cc(Cl)ccc4OC[C@@H]3[C@H](c3ccccc3)[C@]1(C)C(=O)N2	.	-	.	-
SMILES	Pf growth 96h	SARS PLP yeast	Pf growth 48h	AMA1 RON2 block
Cc1ccc(C(=O)N/N=C/c2ccc(-c3ccc(Br)cc3[N+](=O)[O-])o2)o1	?	-	9.3µM	-
C/C(=N\NC(=S)Nc1ccc(F)cc1)C1CC1	12µM	-	?	-
COc1ccc(N2CCN(C(=S)Nc3ccc(F)cc3)CC2)cc1	14.7µM	-	-	-
O=C1C2=C(C(=O)c3ccccc31)C1O[C@](c3ccsc3)(Cc3c1ccc1ccccc31)O2	?	-[6.58 µM]	?	.
O=C(c1ccc(F)cc1)N1C2CCC1CC(O)(c1ccccc1F)C2 (centres undefined)	?	-	-	-
CCOC(=O)c1c(-c2ccccc2)oc2ccc(O)c(CN3CCOCC3)c12	.	-	?	-
CCC/C(=N\NC(=O)c1ccco1)c1ccc(Cl)s1	13µM	?	-	-
N#CC(C(=O)O)=C1CCCC1	?	-	-	-
Cc1ccc(CNc2ccc(N3CCOCC3)c(Cl)c2)cc1	10µM	-	-	?
CC(NC(=O)Cc1ccccc1F)c1ccc(F)cc1 (centres undefined)	-	-	-	-
Cc1cccc(Nc2nc(-c3ccc4c(c3)OCCO4)cs2)c1	-	-	.	-
COc1cccc(NC(=O)CN(C)C(=O)c2cc3c(s2)CCCC3)c1	-	-[6.58 µM]	-	-
N#Cc1c(NCCCO)nc(NCc2ccccc2)c2c1CCN(Cc1ccccc1)C2	10µM	-	?	-
CCOC(=O)C1=C(C)N(C)C(=S)NC1c1ccccc1Cl (centres undefined)	?	-	-	-
COC(=O)C1=C(C)NC(=O)/C1=C\c1cc(C)n(-c2ccccc2C)c1C	9.3µM	-	.	-
COc1ccc(OCc2cc(C(=O)N(C)Cc3cc(C4CC4)n[nH]3)no2)c(Cl)c1	-	-	9.3µM	-
Cc1ccc2oc(-c3cccc(NC(=O)c4cc(-n5cnnc5)ccc4Cl)c3)nc2c1	-	?	-	-
CCOC(=O)c1c(CN(C)C)oc2cc(CN(C)C)c(O)c(CSc3ccccc3)c12	2.33µM	-	0.37µM	-
COc1cc(/C=C/C(=O)OCC(=O)Nc2ccc3c(c2)OCCO3)ccc1O	-	-	-	-
CCCOP(=O)(OCCC)c1nc(-c2ccccc2)oc1NCc1ccccc1	3.7µM	-	5.9µM	-
COc1cccc(CN2CCN(C(=O)c3cc(-c4cccnc4)nc4ccc(C)cc34)CC2)c1	?	-	9.28µM	-
CCOP(=O)(OCC)c1nc(-c2cccc3ccccc23)oc1N1CCCCC1	?	-	?	-
N#Cc1sc2nc(-c3cccs3)cc(-c3ccc(Cl)cc3)c2c1N	?	-	?	-
CCOC(=O)c1c(CSc2ccc(C)cc2)n(C)c2cc(Br)c(O)c(CN(C)C)c12	-	-	4.15µM	-
COc1ccc(S(=O)(=O)NCCC(=O)NCc2ccccc2)cc1	?	-	-	-
SMILES	Pf growth 96h	SARS PLP yeast	Pf growth 48h	AMA1 RON2 block
CCOc1ccccc1/C=C(/NC(=O)c1ccccc1)C(=O)NC(C)c1ccccc1 (centres undefined)	10.4µM	-	-	-
COCCn1c(=O)[nH]c2cc(C(=O)Nc3cc(OC)c(OC)c(OC)c3)ccc2c1=O	5.22µM	-	?	-
COc1ccc(N2CCN(C(=O)C3CCCN(S(=O)(=O)c4c(C)noc4C)C3)CC2)cc1 (centres undefined)	?	-	?	-
Cc1ccc(S(=O)(=O)Nc2cccc3c2O[C@@H](CN(C)C(=O)Nc2ccc4c(c2)OCO4)[C@H](C)CN([C@@H](C)CO)C3=O)cc1	.	-	.	-
COC(=O)c1c(C)[nH]c(C(=O)C(C)OC(=O)c2c(C)noc2C)c1C (centres undefined)	4.1µM	-	?	-
O=C(Nc1ccc(Nc2ccncc2)cc1)c1ccc([N+](=O)[O-])cc1	1.65µM	-	2.62µM	-
COc1ccc(C(CCN2CCCCC2)c2c(O)cc(OC)cc2OC)cc1 (centres undefined)	0.465µM	-	0.657µM	-
